PubChem BioAssay (NCATS)
Values without a mark were called inactive. How the calls were made is not given here.

These molecules were tested on HIV-1 nucleocapsid protein NCp7 (binding to TG oligonucleotide) (assay: HIV Nucleocapsid (AID 346;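 further: potency is for inhibitors that block NC binding and lower polarization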)). Settings: HIV-1 NC / fluorescein-TGTGTGTG probe, fluorescence polarization.
In short: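 NCp7 100 nM + fluorescein TG4xF 10 nM; Hepes pH 7.5/250mM NaCl/1uM ZnCl2/0.004% PEG 20000; 1 hr RT; FP, 45 s exposure; oligo-only wells as negative control.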
Potency means the concentration at half of the fitted maximal effect.

| Structure (SMILES) | Potency |
| --- | --- |
| CS(=O)(=O)N1CCC[C@@]2(CCN(c3ccccc3)C2)C1 | > 20 µM |
| COc1ccc(NC(=O)N2CC[C@@]3(CCCN(C(C)=O)C3)C2)cc1 | > 20 µM |
| Cc1nc2cnc(Oc3cccc(Cl)c3)nc2n(Cc2ccc(F)cc2)c1=O | > 20 µM |
| CS(=O)(=O)Nc1cccc(-c2cc(NCc3cccs3)ncn2)c1 | > 20 µM |
| Cn1cc(-c2nc3cncnc3n(CCN)c2=O)c2ccccc21 | > 20 µM |
| COc1ccc(NC(=O)N2CCCC3(CCN(C(=O)c4csnn4)CC3)C2)cc1 | > 20 µM |
| COc1ccc(-n2c(=O)c(CCc3ccccc3)nc3cnc(N(C)C)nc32)cc1 | > 20 µM |
| Cc1noc(C)c1C(=O)N1CCC2(CC1)CCN(c1ncccn1)CC2 | > 20 µM |
| Cc1ccccc1-c1cc(NCCN2CCOCC2)ncn1 | > 20 µM |
| COCCNc1ncnc2ccc(-c3ccoc3)cc12 | > 20 µM |
| COc1ccc(CNc2nc(-c3ccc(C(=O)N(C)C)cc3)nc3ccccc23)c(OC)c1 | > 20 µM |
| COc1cccc(Cn2c(=O)c(-c3cccs3)nc3cnc(N4CCOCC4)nc32)c1 | > 20 µM |
| CN(C)C(=O)c1ccc(-c2nccc(Nc3ccc(F)cc3)n2)cc1 | > 20 µM |
| COCCn1c(=O)c(CCc2ccccc2)nc2cnc(Oc3cccc(Cl)c3)nc21 | > 20 µM |
| CCNc1ncc2nc(-c3ccc(F)cc3)c(=O)n(-c3ccccc3)c2n1 | > 20 µM |
| COC(=O)N1CCC2(CCCN(c3ncccn3)C2)CC1 | > 20 µM |
| COc1ccc(-n2c(=O)cnc3cnc(Oc4ccccc4)nc32)cc1 | > 20 µM |
| Cc1noc(C)c1-c1nc(N(C)C)c2ccccc2n1 | > 20 µM |
| CN(C)Cc1ccccc1-c1cncnc1NCc1cccnc1 | > 20 µM |
| O=C(c1ccco1)N1CCC2(CC1)CCN(c1ccccc1)CC2 | > 20 µM |

| Structure (SMILES) | Potency |
| --- | --- |
| FC(F)(F)c1ccccc1-c1nccc(N2CCNCC2)n1 | > 20 µM |
| O=C(c1ccco1)N1CCC2(CCCN(c3ccccn3)C2)CC1 | > 20 µM |
| Cc1cccc(CNc2cc(-c3ccccc3Cl)ncn2)c1 | > 20 µM |
| O=S(=O)(c1ccccc1)N1CCC2(CC1)CN(Cc1ccccc1)C2 | > 20 µM |
| Cc1noc(C)c1C(=O)N1CCC2(CCCN(C(=O)Nc3ccccc3)C2)CC1 | > 20 µM |
| COc1cccc(Cn2c(=O)c(-c3cn(C)c4ccccc34)nc3cnc(OC)nc32)c1 | > 20 µM |
| Cc1cnc(CNc2ncnc3ccc(-c4cccc(NS(C)(=O)=O)c4)cc23)cn1 | > 20 µM |
| COCC(=O)N1CCC2(CCCN(c3ccncc3)C2)CC1 | > 20 µM |
| c1nc(N2CCNCC2)c2cc(-c3ccc4c(c3)OCO4)ccc2n1 | > 20 µM |
| CS(=O)(=O)Nc1cccc(-c2cncnc2Nc2ccc(F)cc2)c1 | > 20 µM |
| CN1CCN(c2ncc3nc(-c4cc(F)cc(F)c4)c(=O)n(C4CC4)c3n2)CC1 | > 20 µM |
| N#Cc1cccc(NC(=O)N2CC[C@@]3(CCCNC3)C2)c1 | > 20 µM |
| CNc1nc(-c2ccc3c(c2)OCO3)nc2ccccc12 | > 20 µM |
| CN1CCN(c2ncc3nc(-c4cn(C)c5ccccc45)c(=O)n(Cc4cccs4)c3n2)CC1 | > 20 µM |
| Cc1noc(C)c1-c1cncnc1NC1CC1 | > 20 µM |
| O=C(Nc1cccc(F)c1)N1CC2(CCN(S(=O)(=O)c3ccccc3)CC2)C1 | > 20 µM |
| Cc1ccccc1-c1nc(NC2CCNCC2)c2ccccc2n1 | > 20 µM |
| Cc1noc(C)c1-c1cncnc1NCCN1CCOCC1 | > 20 µM |
| Cn1c(=O)c(-c2cccc(C#N)c2)nc2cnc(Oc3ccccc3)nc21 | > 20 µM |
| CC(C)NC(=O)N1CC[C@@]2(CCCN(C(=O)c3ccco3)C2)C1 | > 20 µM |
